40 compounds from ChEMBL document CHEMBL3433997, “St. Jude Leishmania screening dataset” (2016) can be followed below.

In this experiment the target is Glucose transporter (Leishmania mexicana) (UniProt O61059). Description: ST_JUDE_LEISH: Cytotoxicity at 2uM final concentration against transgenic Leishmania Mexicana promastigotes LmGT2 that are glucose transport deficient and complemented with the L. Mexicana glucose transporter 2. Activity is measured by DNA content using SYBR green in vitro. The format is functional.
As for `ON=C1CCc2cc(-c3cc(-c4ccc(OC5CCNCC5)cc4)oc3-c3ccncc3)ccc21`, the inhibition was -0.04%. As for `COc1ccc(CC(=O)NC(CCCN2CCC(c3ccccc3)CC2)c2ccc(Cl)c(Cl)c2)cc1OC` (stereo not given), the figure is 0.22%; as for `COc1ccc(-c2nc(NC(=O)Cc3ccc4c(c3)OCCO4)sc2C)cc1`, 5.29%; as for `Cc1ccc2[nH]ncc2c1N(CC1CCCCC1)c1ccnc(Nc2ccc(OCC(O)CN3CC=CCC3)cc2)n1` (stereo not given), -0.59%. With `COc1ccc(NC(=O)CCNc2cc(C)nc(NCCc3ccc(F)cc3)n2)cc1`, the inhibition is -0.01%.

For `CC(C)(CNCc1ccccc1)c1nc(-c2ccc(Cl)c(O)c2)c(-c2ccncc2)[nH]1`, the inhibition came out at 3.53%. For `CCN1CCc2c1cc(C(=O)N[C@@H](Cc1ccccc1)[C@H](O)CNC(C)(C)c1cccc(C(F)(F)F)c1)cc2N1CCCCS1(=O)=O`, the inhibition was determined as 2.66%. The same measure for `Cc1ccc2nc(C)n(C3CCN(C(=O)C4(c5ccccc5)CC4)CC3)c2c1`: 5.27%; for `CN(C)C(=O)CC(=O)NCc1cccc(Cl)c1`: 7.23%; for `O=C(NCc1cccc(F)c1)Nc1cccc(-c2cccc(-c3nc4cc(C(F)(F)F)ccc4[nH]3)c2)c1`: -2.1%. `CC(C)(C)N1CCC(N(Cc2ccc(-c3ccc(C(F)(F)F)cc3)cc2)C(=O)Cn2c(CCc3cccc(F)c3F)cc(=O)c3ccccc32)CC1`: the inhibition came to 1.02%. As for `COc1ccc(-c2cnc3ccc(NCCCO)nn23)cc1OC`, the figure is 1.14%; as for `CC(=O)Nc1nc(C(=O)Nc2cccc(-c3ccc(-c4nc5cc(F)ccc5[nH]4)cc3)c2)cs1`, 4.22%.

With `COCCOc1nc(N)nc2ncc(Cc3cc(OC)ccc3OC)c(C)c12`, the inhibition is -1.06%.

Take `FC(F)(F)c1cccc(CNCC2CCN(CC3CCCCC3)CC2)c1`: the inhibition was determined as 0.34%. As for `O=C(NC1CCN(Cc2ccccc2)CC1)c1ccc(-c2nc3cc4ccccc4cc3[nH]2)s1`, the figure is 4.03%; as for `O=c1cc(NCC2(CNCc3cn(Cc4ccccc4)c4ccccc34)CCCCC2)[nH]c2ccccc12`, 5.44%; as for `CC(C)CC(C)NC(=O)C1Cc2c([nH]c3cc(Cl)ccc23)C2(CCN(CCc3ccccc3)CC2)N1` (stereo not given), 4.34%. For `CCc1nc2nc(C)cc(Nc3ccc4c(c3)OCCO4)n2n1`, the inhibition is -3.9%. The same measure for `Cc1cc(N/N=C/c2ccccc2[N+](=O)[O-])c2cc(F)ccc2n1`: 0.94%. For `CN(C)CCN1CCN(Cc2ccc(-c3cccc(-c4nc5ccccc5[nH]4)c3)cc2)CC1`, the inhibition is -0.98%.

On to `O=C(NCc1ccc(Cl)cc1)c1ccc(CN2CCCN(Cc3cccc(O)c3)CC2)cc1`, for which the inhibition is 2.04%. As for `CCn1cc(C(=O)O)c(=O)c2cc(F)c(N3CCN(S(=O)(=O)c4ccc(N)cc4)CC3)cc21`, the figure is -4%.

Turning to `CCCC(C)NC(=O)[C@H](Cc1ccccc1)NC(=O)c1ccc(O)c(-c2ccc(OC)cc2)c1` (stereo not given in full), the inhibition was determined as 3.9%. The same measure for `CN(C)Cc1c(O)ccc2[nH]c(-c3ccc(F)cc3F)nc12`: -1.59%; for `CCOC(=O)c1c(NC(=O)c2ccccc2)sc2c(O)c(CNC3CCCCC3)ccc12`: -0.44%.

Take `CN1CCN(Cc2ccc(-c3cc4c(Nc5ccc(OCc6cccc(F)c6)c(Cl)c5)ncnc4s3)[nH]2)CC1`: the inhibition was found to be 8.25%. The same measure for `Cc1cc(Br)cnc1CCCCNC1=NC(=O)CN1C`: 0.12%; for `CCCN1CCN(CCCCNc2c3ccccc3nc3ccccc23)CC1`: 27.7%; for `CC(=O)Nc1ccc(C(=O)Nc2cccc(-c3ccc(-c4nc5cc(C(F)(F)F)ccc5[nH]4)cc3)c2)cn1`: 3.05%. For `CCCN(CCC)S(=O)(=O)c1ccc(C(=O)Nc2nc3ccc(-c4cc(=O)[nH]c(Nc5ccccc5Cl)n4)cc3[nH]2)cc1`, the inhibition came to 4.26%. The same measure for `Cc1ccccc1C1CCN(C2CCC(NC(=O)c3ccc(-c4cc(C(F)(F)F)nn4C)s3)CC2)CC1` (stereo not given): 9.51%.

Turning to `COc1cc(NC(=O)c2c(-c3c(F)cccc3Cl)noc2C)c(OC)cc1Cl`, the inhibition is -4.01%. The same measure for `COc1cc2c(cc1C(F)(F)F)N(C(=O)Nc1cccc(-c3ccc(CN(C)C)cc3)c1)CC2`: 44%. The same measure for `NCCCOc1cnc(-c2ccccc2)c2nc(-c3nonc3N)n(CCc3ccccc3)c12`: 1.33%; for `Nc1nccc2ccc(Oc3ccncc3)cc12`: 4.2%; for `COc1ccc(-c2ccc(NC(=O)c3cccc(F)c3)cc2)cc1CN1CCCN(C)CC1`: -2.3%. As for `CC(C)NCc1ccc(-c2cccc(NC(=O)c3ccc(C#N)cc3)c2)cc1`, the figure is 7.32%; as for `CCc1sc(N2CCN(C)CC2)nc1C(=O)NCCc1ccc(Cl)c(Cl)c1`, 3.6%.

Consider `Cc1sc2ncnc(Sc3nc4ccccc4[nH]3)c2c1C`, for which the inhibition was 3.58%.
